Assay outcomes (PubChem BioAssay)
hcDAF12 agonist = H. contortus DAF-12 nuclear receptor activators, primary screen, cell-based, luminescence, HEK293, lit1-tk-luc reporter; HEK293 hcDAF-12 lit1-tk-luc reporter; 0% DMSO, 100% Δ7-dafachronic acid; activation, % at 6.8 µM; 370,000 compounds, 1.4% hits;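 active = activation above the mean of all tested compounds plus 3 SD, cut at about 5.5% in these data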;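 note: 100% = response to 3 µM Δ7-dafachronic acid high control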
hgDAF-12 ag = H. glycines DAF-12 receptor agonists, primary screen, cell-based, luminescence, HEK293, GAL4 fusion, UAS-luciferase; Nuclear hormone receptor DAF-12 (Heterodera glycines), GAL4 fusion; HEK293 GAL4-hgDAF12 UAS-luciferase reporter, agonist luminescence; normalized to butyrate control; activation, % at 6.8 µM; 370,000 compounds, 1.8% hits;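 active = activation above a cutoff set at the mean of all screened compounds plus 3 SD, cut at about 10% in these data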;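 note: 0% = DMSO wells and 100% = sodium butyrate wells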
SMARCA2 activ = SMARCA2 (BRM) function activators, primary screen, cell-based, luminescence, high throughput | MG213 cells, MMTV-luciferase reporter, dexamethasone, overnight | activation, % at 9.1 µM | 370,000 compounds, 1% hits | AID 652017, 2013; in the data active = activation above about 7.8%;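 note: 0% = vehicle wells and 100% = reference activator wells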
ssDAF12 agonist = S. stercoralis DAF-12 nuclear receptor activators, primary screen, cell-based, luminescence, HEK293, GRIP1 co-expression, lit1-tk-luc | Nuclear hormone receptor DAF-12 (Strongyloides stercoralis) | HEK293 ssDAF-12/GRIP1 lit1-tk-luc reporter; % of 3 µM dafachronic acid response | activation, % at 6.8 µM | 370,000 compounds, 1% hits | AID 652126, 2013;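 active = activation above the mean over all tested compounds plus 3 SD, cut at about 0.9% in these data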;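 note: 0% = DMSO-only wells and 100% = 3 µM delta7-dafachronic acid wells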
DAX1 inh-1 = DAX1 (NR0B1) inhibitors, primary screen, cell-based, HEK293, Gal4-DAX1, luciferase luminescence; Nuclear receptor subfamily 0 group B member 1 (Homo sapiens), P51843; HEK293 Gal4-DAX1 luciferase reporter; inhibition, % at 6.75 µM; 340,000 compounds, 0.99% hits;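 active = inhibition above the mean over all tested compounds plus 3 SD, cut at about 4.2% in these data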;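 note: 0% = DAX1-transfected cells with DMSO and 100% = empty-vector control cells with DMSO; inhibition shows as a rise in luminescence from relieved DAX1 repression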
Target sequence (P51843 207-470 limits assumed): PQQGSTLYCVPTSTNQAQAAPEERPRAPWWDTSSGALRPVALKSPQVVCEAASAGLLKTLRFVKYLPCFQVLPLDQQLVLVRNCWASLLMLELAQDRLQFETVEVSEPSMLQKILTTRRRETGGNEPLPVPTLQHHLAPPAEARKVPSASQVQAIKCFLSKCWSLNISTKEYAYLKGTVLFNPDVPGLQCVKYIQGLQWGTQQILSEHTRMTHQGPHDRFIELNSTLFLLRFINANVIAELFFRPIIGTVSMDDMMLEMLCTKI
DAX1 inh-2 = DAX1 (NR0B1) inhibitors on StAR promoter, primary screen, cell-based, luminescence, SF-1 (NR5A1), full-length DAX-1 | HEK293T StAR-luciferase reporter, SF-1/DAX-1 repression relief | inhibition, % at 6.8 µM | AID 652010, 2013 | 370,000 compounds, 1.1% hits;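 active = inhibition above the mean over all tested compounds plus 3 SD, cut at about 3.6% in these data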;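 note: 0% = DAX-1 cells with DMSO and 100% = cells lacking DAX-1 with DMSO; higher inhibition means more luminescence from relief of DAX-1 repression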
SMARCA2 conf = SMARCA2 (BRM) function activators, confirmation, cell-based, luminescence, triplicate. shares compounds with SMARCA2 activ. MG213 cells, MMTV-luciferase with dexamethasone, overnight; MG213 cells expressing E1A, Rb sequestered; DMSO wells 0%, reference activator 100%. activation, % at 9.1 µM. 3,500 compounds, 30% hits;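 active = activation above its plate's cutoff, the mean activation of tested wells plus 3 SD, cut at about 7.9% in these data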
VP16 Luc act = GAL4-VP16 luciferase reporter activation, counter-screen for SMARCA2 (BRM) activator project, cell-based, pG5luc, luminescence, high throughput | HEK293 GAL4-VP16 pG5luc reporter; scaled: DMSO wells 0%, SAHA wells 100% | shares compounds with SMARCA2 activ | activation, % at 9.1 µM | 3,500 compounds, 41% hits;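 active = activation above the solvent-only control well mean plus 3 SD, averaged across control plates, cut at about 5.2% in these data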
Active calls of the source: *; x = no result given. Shown are actives, neighbours in structure and some others; about 4.8% of the full set was active somewhere.

SMILES | hcDAF12 agonist | hgDAF-12 ag | SMARCA2 activ | ssDAF12 agonist | DAX1 inh-1 | DAX1 inh-2 | SMARCA2 conf | VP16 Luc act
CCN(CC)C(=O)CN1CCN(Cc2ccc3c(c2)OCO3)CC1 | -2.0 | -0.7 | 1.1 | -1.1 | -0.9 | 0.1 | x | x
Cc1nc2ccccc2c(=O)n1/N=C/c1ccc(N(C)C)cc1 | -1.0 | 0.4 | 5.7 | -0.7 | 3.6 | 0.2 | x | x
O=C(CNC(=O)c1ccccc1F)NCCc1ccc(Cl)cc1Cl | -1.2 | -1.9 | 9.5* | -1.3 | 0.2 | 0.1 | -1.7 | 2.4
COc1ccccc1NC(=S)N/N=C/c1cccc(C)c1 | -0.5 | 6.9 | 0.9 | -1.4 | 0.8 | 0.7 | x | x
Cc1cccc(OCCn2c(=O)sc3ccccc32)c1 | 1.1 | 8.2 | 9.0* | -0.4 | 1.5 | 1.2 | 11.1* | 10.0*
COc1ccc(CN(C)C(=O)c2ccc3c(=O)n4c(nc3c2)CCC4)cc1 | -3.6 | -1.3 | 8.2* | -1.2 | 0.1 | -1.2 | -3.0 | 0.2
O/N=C/CCn1c(=S)sc2ccccc21 | 1.1 | 0.8 | -2.4 | -1.0 | 0.7 | 0.6 | x | x
Cc1nnc(NC(=O)C2COc3ccccc3O2)s1 (centres undefined) | 1.2 | 7.5 | 4.7 | -0.3 | 0.0 | 1.3 | x | x
O=C(/C=C/c1ccccc1)Nc1cccc(C(=O)NC2CC2)c1 | 1.4 | 8.7 | 12.5* | -0.5 | 1.2 | 3.8* | 0.8 | 6.7*
Cc1ccc(C)c(CSc2nnc(-c3cccnc3)o2)c1 | -0.5 | -4.3 | -3.9 | -1.3 | 0.2 | -0.7 | x | x
CCc1nc2ccc(C(=O)NCCCn3ccnc3)cn2c1N(C)Cc1ccc(Cl)cc1 | 0.2 | -3.4 | -2.4 | -1.2 | x | -1.0 | x | x
O=C(NCCc1ccc(C(F)(F)F)cc1)C1CC(=O)N(Cc2ccccc2)C1 (centres undefined) | 0.7 | -1.4 | -0.5 | -0.5 | -0.1 | -0.2 | x | x
CCOc1ccc(C(C(=O)NC2CCCC2)N(C(=O)CNC(=O)c2ccco2)c2cccnc2)cc1 (centres undefined) | -0.8 | -1.1 | -1.1 | -1.5 | -0.7 | -0.1 | x | x
CCn1c(/C=C\c2ccccc2C)nc2ccccc2c1=O | 0.1 | 3.4 | 4.8 | -2.0 | -0.6 | -0.7 | x | x
COc1ccc(NC(=O)c2cnc3sccn3c2=O)cc1 | 4.5 | 8.2 | 8.3* | 0.9* | -0.1 | 1.6 | 7.8 | 5.2*
COC(=O)c1sc(-c2ccc(Cl)cc2)cc1NC(=O)/C=C/C(=O)O | -0.1 | 2.1 | 9.1* | -1.2 | 0.2 | 0.5 | -0.3 | -0.6
CC(C)n1nnnc1C1c2ccccc2C(=O)N1Cc1ccc(F)cc1 (centres undefined) | -0.3 | -3.7 | -4.0 | -0.1 | x | -0.9 | x | x
CC(=O)OCC1OC(COC(C)=O)(c2ccc(C)cc2)C(OC(C)=O)C1OC(C)=O (centres undefined) | -1.3 | -1.9 | -1.2 | -0.8 | 1.0 | -0.6 | x | x
COC(=O)c1oc2ccc(Cl)cc2c1-n1cccc1 | -0.2 | 2.3 | -2.5 | -0.8 | 2.5 | 0.3 | x | x
COc1cccc(NC(=O)NCCC2=CCCCC2)c1 | 1.0 | 7.7 | 15.9* | 0.2 | 0.8 | 1.0 | 5.3 | 11.5*
Oc1ccc(-c2nccc(-c3ccccn3)n2)cc1 | 1.0 | 8.1 | 10.2* | -0.7 | 1.8 | 1.1 | 7.6 | 8.1*
Cc1ccc(-c2nc(C=Nc3ccccc3)c(O)o2)cc1 | 1.1 | 7.1 | 6.6 | -1.1 | 1.0 | 1.0 | x | x
O=S(=O)(Nc1ccc2oc(-c3ccccc3)nc2c1)c1ccccc1 | -1.2 | 3.0 | 0.6 | -1.6 | -1.7 | 0.1 | x | x
O=C(CSc1oc(-c2ccc(F)cc2)nc1S(=O)(=O)c1ccccc1)NCC1CCCO1 (centres undefined) | 0.2 | -0.1 | 8.2* | -1.3 | 0.9 | -0.5 | 0.4 | -0.9
COCc1cc(C)nc(SCC(=O)Nc2ccc(C)c(C)c2)c1C#N | -0.1 | 6.5 | 8.1* | 0.0 | 1.5 | -0.5 | 3.7 | 4.2
SMILES | hcDAF12 agonist | hgDAF-12 ag | SMARCA2 activ | ssDAF12 agonist | DAX1 inh-1 | DAX1 inh-2 | SMARCA2 conf | VP16 Luc act
O=C(COC(=O)CCSc1ccccc1)Nc1ccccc1Br | -0.4 | 3.6 | -1.5 | -0.7 | -0.6 | -0.2 | x | x
O=C(CSc1nnc(-c2ccccc2F)o1)N1CCCC1 | 2.3 | 2.9 | 0.4 | -0.6 | 1.6 | 0.5 | x | x
COc1ccc(OCC(=O)N/N=C2\CCc3ccccc32)cc1 | -0.5 | -1.7 | -2.7 | -0.4 | 0.9 | 0.2 | x | x
Cc1ccc(C)c(NC(=O)CNC(=O)N2CC(=O)Nc3ccccc32)c1 | -0.7 | 1.3 | -0.3 | -0.8 | 0.2 | 0.3 | x | x
Cc1ccc(SCc2ccc(C(=O)Nc3nccs3)o2)cc1 | 0.2 | 7.2 | 2.5 | -0.3 | 1.2 | 1.6 | x | x
COc1ccc(-n2ncc3c2CC(C)(C)CC3NC(=O)C2CCN(C(C)=O)CC2)cc1 (centres undefined) | 0.6 | -1.0 | 2.2 | -1.0 | -0.1 | -0.2 | x | x
O=C1C=C(c2cccs2)C[C@H](c2ccccc2)[C@H]1n1nnc([N+](=O)[O-])n1 | -2.5 | -2.2 | 8.3* | -2.1 | -0.1 | -0.4 | 8.3* | 1.6
CN(Cc1ccccc1)C(=O)c1cc(-c2ccc(Br)cc2)on1 | -1.8 | 1.9 | 8.1* | -1.0 | -0.6 | -0.3 | 2.5 | 5.3*
COc1cc2c(cc1OC)-c1cc(Nc3ccc(C)cc3)nc(=O)n1CC2 | -3.4 | -1.7 | 9.9* | -1.6 | 2.4 | 0.1 | 9.2* | 4.5
CCc1ccc(NC(=O)c2ccccc2Br)cc1 | 2.5 | 12.0* | 9.9* | -0.5 | 5.9* | 3.1 | 4.6 | 10.1*
COc1ccc(-c2noc(CN(C)Cc3ccc(C)o3)n2)cc1 | 1.1 | 4.3 | -0.8 | -1.6 | 0.6 | -0.1 | x | x
N/C(=N\c1nc2c(c(=O)[nH]1)CCCC2)Nc1ccccc1Sc1ccccc1 | -2.0 | -1.4 | -3.6 | -1.5 | 0.7 | -0.5 | x | x
